In ChEMBL document CHEMBL1961873, “Compounds: GSK PKIS; Assays: Nanosyn kinase panel” (2012):

Tests used:
[1] = target: Sphingosine kinase 1 (Homo sapiens) (UniProt Q9NYA1); conditions: at 1 µM;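 note: mean SPHK1 inhibition value reported from the GSK PKIS kinase panel screen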
[2] = target: T1, Sphingosine kinase 2 (Homo sapiens) (UniProt Q9NRA0); conditions: at 0.1 µM
T1 sequence (whole entry): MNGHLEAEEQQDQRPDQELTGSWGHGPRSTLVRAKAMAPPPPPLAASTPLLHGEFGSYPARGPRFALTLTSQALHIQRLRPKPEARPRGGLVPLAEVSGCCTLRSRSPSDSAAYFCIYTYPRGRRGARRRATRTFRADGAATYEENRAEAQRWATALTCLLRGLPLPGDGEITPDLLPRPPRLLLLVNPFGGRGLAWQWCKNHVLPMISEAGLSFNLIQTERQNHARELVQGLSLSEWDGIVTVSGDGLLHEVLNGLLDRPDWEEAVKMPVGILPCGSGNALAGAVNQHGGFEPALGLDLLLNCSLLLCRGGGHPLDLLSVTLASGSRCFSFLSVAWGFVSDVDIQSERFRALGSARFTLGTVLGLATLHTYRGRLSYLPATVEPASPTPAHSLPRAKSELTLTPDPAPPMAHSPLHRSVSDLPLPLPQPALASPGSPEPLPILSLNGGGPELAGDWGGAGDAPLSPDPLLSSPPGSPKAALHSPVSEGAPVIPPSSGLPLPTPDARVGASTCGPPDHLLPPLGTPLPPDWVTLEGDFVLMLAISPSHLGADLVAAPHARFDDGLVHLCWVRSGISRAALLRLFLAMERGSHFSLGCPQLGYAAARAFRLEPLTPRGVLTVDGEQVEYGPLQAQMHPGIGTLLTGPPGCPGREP

[3] = target: T1, Sphingosine kinase 2 (Homo sapiens); conditions: at 1 µM
[4] = target: Casein kinase II subunit alpha (Homo sapiens) (UniProt P68400); conditions: at 0.1 µM
[5] = target: Casein kinase II subunit alpha (Homo sapiens) (UniProt P68400); conditions: at 1 µM
[6] = target: T2, Inhibitor of nuclear factor kappa-B kinase subunit alpha (Homo sapiens) (UniProt O15111); conditions: at 0.1 µM
T2 sequence (whole entry): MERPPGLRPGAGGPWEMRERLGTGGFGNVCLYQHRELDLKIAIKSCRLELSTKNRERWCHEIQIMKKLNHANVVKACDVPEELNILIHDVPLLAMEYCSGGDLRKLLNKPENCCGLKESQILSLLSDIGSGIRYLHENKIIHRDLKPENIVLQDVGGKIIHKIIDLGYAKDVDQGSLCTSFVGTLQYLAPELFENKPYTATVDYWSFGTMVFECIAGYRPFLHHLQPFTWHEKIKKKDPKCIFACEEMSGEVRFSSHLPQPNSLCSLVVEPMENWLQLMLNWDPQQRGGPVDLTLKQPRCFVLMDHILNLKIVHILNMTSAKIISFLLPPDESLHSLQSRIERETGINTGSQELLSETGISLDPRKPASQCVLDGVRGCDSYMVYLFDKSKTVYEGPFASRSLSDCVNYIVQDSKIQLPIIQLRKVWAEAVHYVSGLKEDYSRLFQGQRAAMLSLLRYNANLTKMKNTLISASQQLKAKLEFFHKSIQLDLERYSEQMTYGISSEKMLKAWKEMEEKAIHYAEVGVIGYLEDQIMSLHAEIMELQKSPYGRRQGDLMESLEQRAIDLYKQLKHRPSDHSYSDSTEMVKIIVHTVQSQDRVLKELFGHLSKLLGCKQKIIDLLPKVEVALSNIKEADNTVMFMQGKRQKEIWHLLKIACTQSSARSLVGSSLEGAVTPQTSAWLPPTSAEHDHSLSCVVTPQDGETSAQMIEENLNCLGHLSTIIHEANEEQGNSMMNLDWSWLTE

[7] = target: T2, Inhibitor of nuclear factor kappa-B kinase subunit alpha (Homo sapiens); conditions: at 1 µM
[8] = target: T3, Inhibitor of nuclear factor kappa-B kinase subunit beta (Homo sapiens) (UniProt O14920); conditions: at 0.1 µM
T3 sequence (whole entry): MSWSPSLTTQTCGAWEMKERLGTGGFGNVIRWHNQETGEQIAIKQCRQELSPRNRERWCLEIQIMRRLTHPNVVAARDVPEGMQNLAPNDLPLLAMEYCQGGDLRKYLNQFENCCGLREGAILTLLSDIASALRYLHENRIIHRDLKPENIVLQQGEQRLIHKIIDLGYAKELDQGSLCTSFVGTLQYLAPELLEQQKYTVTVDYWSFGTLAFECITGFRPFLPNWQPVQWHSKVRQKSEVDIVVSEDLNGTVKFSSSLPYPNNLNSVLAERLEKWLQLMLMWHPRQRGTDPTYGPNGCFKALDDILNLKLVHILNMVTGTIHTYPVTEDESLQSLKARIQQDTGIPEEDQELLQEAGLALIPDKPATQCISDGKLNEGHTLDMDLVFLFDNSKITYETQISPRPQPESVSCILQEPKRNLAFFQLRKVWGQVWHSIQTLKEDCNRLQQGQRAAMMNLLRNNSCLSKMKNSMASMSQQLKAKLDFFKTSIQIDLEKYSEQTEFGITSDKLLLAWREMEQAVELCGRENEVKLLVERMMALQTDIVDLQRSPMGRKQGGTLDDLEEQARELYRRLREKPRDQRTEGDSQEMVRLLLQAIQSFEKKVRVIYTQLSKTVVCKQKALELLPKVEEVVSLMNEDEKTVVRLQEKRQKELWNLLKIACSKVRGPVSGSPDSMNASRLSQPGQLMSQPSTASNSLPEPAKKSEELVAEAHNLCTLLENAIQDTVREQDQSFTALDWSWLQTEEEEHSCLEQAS

[9] = target: T3, Inhibitor of nuclear factor kappa-B kinase subunit beta (Homo sapiens); conditions: at 1 µM
[10] = target: T4, Inhibitor of nuclear factor kappa-B kinase subunit epsilon (Homo sapiens) (UniProt Q14164); conditions: at 0.1 µM
T4 sequence (whole entry): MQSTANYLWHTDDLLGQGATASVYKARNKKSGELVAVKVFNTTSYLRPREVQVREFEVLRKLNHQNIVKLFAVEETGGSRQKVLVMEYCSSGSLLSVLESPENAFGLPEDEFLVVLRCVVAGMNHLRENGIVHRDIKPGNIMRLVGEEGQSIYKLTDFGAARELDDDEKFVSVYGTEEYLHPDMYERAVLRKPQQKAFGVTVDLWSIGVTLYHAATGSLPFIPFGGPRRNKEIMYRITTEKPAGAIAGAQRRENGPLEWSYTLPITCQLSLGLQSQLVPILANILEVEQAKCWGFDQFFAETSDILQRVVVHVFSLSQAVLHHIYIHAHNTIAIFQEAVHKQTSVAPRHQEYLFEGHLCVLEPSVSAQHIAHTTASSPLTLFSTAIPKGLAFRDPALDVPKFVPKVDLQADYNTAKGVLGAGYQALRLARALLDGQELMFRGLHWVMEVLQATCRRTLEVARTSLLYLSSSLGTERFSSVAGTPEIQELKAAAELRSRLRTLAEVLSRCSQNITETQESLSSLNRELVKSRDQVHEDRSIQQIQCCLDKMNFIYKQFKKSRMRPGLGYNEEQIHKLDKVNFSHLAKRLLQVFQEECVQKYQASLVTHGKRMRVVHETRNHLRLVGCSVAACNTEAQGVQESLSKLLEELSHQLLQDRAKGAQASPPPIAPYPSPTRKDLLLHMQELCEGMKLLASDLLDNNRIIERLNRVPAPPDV

[11] = target: T4, Inhibitor of nuclear factor kappa-B kinase subunit epsilon (Homo sapiens); conditions: at 1 µM
[12] = target: T5, Serine/threonine-protein kinase Nek1 (Homo sapiens) (UniProt Q96PY6); conditions: at 0.1 µM
T5 sequence (whole entry): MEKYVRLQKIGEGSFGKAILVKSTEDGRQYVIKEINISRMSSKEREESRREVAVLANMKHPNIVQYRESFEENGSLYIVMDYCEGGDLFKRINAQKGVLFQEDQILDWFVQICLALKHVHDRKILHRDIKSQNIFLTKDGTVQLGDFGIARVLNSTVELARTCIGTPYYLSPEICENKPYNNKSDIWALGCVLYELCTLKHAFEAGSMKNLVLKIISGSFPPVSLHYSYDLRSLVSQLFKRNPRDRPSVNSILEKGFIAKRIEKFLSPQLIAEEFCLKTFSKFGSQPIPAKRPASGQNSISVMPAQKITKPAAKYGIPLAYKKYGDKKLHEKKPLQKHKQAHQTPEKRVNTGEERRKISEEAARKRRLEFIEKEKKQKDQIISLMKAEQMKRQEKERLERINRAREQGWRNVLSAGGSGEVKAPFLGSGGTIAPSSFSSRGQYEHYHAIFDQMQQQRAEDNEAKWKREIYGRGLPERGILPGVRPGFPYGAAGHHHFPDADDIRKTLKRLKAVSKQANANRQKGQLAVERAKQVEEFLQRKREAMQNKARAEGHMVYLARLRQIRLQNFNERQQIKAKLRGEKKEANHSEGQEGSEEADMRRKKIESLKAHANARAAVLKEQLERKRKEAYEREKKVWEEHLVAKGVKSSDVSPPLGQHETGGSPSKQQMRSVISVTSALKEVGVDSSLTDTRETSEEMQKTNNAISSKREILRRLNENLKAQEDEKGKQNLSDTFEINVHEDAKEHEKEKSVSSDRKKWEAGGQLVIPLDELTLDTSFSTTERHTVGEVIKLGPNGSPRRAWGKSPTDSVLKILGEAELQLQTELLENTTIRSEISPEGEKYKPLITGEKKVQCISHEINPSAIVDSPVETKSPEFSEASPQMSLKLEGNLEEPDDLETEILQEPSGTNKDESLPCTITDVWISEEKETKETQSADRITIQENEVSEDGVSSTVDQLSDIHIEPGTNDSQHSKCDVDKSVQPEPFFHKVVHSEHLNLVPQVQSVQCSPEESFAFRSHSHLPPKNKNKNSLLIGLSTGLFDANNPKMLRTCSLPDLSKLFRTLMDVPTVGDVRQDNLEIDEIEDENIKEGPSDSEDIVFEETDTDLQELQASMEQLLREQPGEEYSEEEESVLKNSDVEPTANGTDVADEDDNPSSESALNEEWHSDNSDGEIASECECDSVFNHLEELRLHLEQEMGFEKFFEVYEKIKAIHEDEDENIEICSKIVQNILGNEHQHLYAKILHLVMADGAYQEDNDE

[13] = target: T5, Serine/threonine-protein kinase Nek1 (Homo sapiens); conditions: at 1 µM
[14] = target: T6, Serine/threonine-protein kinase Nek2 (Homo sapiens) (UniProt P51955); conditions: at 0.1 µM
T6 sequence (whole entry): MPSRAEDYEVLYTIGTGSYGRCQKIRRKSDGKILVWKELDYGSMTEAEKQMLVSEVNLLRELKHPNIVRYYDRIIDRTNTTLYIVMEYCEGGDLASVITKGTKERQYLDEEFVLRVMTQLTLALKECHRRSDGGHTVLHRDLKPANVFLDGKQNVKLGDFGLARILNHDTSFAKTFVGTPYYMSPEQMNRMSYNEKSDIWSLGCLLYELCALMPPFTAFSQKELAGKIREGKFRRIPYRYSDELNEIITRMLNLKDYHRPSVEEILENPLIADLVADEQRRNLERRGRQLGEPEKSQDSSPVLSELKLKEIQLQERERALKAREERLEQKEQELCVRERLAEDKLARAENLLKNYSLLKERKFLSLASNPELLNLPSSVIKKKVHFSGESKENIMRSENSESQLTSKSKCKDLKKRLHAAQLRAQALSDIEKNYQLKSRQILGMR

[15] = target: T6, Serine/threonine-protein kinase Nek2 (Homo sapiens); conditions: at 1 µM
[16] = target: Serine/threonine-protein kinase Nek6 (Homo sapiens) (UniProt Q9HC98); conditions: at 0.1 µM
[17] = target: Serine/threonine-protein kinase Nek6 (Homo sapiens) (UniProt Q9HC98); conditions: at 1 µM
[18] = target: Serine/threonine-protein kinase Nek7 (Homo sapiens) (UniProt Q8TDX7); conditions: at 0.1 µM
[19] = target: Serine/threonine-protein kinase Nek7 (Homo sapiens) (UniProt Q8TDX7); conditions: at 1 µM
[20] = target: T7, Serine/threonine-protein kinase Nek9 (Homo sapiens) (UniProt Q8TD19); conditions: at 0.1 µM;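 note: reported value is the mean percent inhibition of NEK9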
T7 sequence (whole entry): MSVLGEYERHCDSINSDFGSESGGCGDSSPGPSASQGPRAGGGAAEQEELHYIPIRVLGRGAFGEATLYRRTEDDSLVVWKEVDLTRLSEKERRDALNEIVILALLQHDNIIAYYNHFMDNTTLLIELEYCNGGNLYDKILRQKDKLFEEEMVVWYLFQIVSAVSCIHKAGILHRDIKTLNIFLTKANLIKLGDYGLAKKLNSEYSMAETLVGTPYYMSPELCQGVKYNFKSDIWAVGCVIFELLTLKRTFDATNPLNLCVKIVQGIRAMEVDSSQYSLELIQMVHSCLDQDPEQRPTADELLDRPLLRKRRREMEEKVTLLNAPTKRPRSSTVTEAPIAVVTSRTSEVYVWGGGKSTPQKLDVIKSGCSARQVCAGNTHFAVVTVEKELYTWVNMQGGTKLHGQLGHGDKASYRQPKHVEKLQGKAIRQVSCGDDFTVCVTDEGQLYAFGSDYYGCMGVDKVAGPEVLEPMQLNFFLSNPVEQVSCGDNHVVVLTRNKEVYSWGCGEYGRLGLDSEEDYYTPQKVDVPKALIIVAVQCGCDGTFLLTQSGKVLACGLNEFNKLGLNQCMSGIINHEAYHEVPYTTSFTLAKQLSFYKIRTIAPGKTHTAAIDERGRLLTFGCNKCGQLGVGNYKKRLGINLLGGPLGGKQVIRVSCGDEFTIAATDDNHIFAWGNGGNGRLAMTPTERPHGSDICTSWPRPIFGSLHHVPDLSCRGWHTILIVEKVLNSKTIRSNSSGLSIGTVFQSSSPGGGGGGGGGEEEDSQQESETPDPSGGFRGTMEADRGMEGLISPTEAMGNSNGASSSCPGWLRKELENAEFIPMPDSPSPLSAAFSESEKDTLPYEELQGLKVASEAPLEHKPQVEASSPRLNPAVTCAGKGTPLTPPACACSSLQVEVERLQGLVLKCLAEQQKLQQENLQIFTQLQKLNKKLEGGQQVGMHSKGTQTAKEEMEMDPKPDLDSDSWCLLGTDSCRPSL

Serine/threonine-protein kinase Nek6 (Homo sapiens), sequence (Q9HC98 whole entry): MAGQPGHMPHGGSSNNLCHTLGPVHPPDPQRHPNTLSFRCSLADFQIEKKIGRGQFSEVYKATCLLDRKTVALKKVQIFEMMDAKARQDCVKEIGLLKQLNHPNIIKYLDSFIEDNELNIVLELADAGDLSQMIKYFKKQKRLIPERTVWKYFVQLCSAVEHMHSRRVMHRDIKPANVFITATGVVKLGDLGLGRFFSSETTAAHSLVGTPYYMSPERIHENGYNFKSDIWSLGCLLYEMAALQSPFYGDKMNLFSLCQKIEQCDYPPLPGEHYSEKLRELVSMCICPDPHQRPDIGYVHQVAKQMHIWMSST
Casein kinase II subunit alpha (Homo sapiens), sequence (P68400 whole entry, looked up): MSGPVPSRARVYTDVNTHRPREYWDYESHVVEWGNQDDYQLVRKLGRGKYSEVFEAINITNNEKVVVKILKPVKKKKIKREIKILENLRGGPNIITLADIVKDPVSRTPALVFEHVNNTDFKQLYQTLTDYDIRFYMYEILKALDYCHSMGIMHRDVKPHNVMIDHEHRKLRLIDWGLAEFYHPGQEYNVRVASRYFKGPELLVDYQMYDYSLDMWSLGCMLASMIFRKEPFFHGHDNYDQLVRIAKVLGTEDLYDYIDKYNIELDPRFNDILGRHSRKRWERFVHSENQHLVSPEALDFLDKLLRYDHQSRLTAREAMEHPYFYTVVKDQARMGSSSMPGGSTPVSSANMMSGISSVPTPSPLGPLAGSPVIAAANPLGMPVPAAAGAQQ
Serine/threonine-protein kinase Nek7 (Homo sapiens), sequence (Q8TDX7 whole entry, looked up): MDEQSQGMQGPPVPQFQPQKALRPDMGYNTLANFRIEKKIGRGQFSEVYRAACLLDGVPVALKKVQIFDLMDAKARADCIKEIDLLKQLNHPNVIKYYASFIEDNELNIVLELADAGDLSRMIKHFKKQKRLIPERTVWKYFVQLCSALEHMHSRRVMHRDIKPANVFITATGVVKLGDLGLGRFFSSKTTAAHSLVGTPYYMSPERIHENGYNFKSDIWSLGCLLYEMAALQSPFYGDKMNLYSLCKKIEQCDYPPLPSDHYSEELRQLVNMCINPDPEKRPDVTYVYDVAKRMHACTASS
Sphingosine kinase 1 (Homo sapiens), sequence (Q9NYA1 whole entry): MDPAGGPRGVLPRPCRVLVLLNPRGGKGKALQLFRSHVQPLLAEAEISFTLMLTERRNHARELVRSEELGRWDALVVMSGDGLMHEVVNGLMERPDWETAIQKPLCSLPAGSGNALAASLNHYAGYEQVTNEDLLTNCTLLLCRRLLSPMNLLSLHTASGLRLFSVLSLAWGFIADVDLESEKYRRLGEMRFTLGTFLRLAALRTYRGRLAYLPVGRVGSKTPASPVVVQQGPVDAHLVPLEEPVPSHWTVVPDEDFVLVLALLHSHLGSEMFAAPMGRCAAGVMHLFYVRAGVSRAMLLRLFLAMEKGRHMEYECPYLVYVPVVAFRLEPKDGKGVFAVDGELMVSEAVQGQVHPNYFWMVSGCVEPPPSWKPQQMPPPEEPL

CNC(=O)c1cncc(/C=C/c2ccccc2C)c1
inhibition [1]: 1.15% | inhibition [2]: 0% | inhibition [3]: 0% | inhibition [4]: 4.87% | inhibition [5]: 7.63% | inhibition [6]: 1.86% | inhibition [7]: 2.32% | inhibition [8]: 3.58% | inhibition [9]: 5.04% | inhibition [10]: 5.9% | inhibition [11]: 5.71% | inhibition [12]: 2.13% | inhibition [13]: 4.28% | inhibition [14]: 4.96% | inhibition [15]: 5.88% | inhibition [16]: 1.4% | inhibition [17]: 3.73% | inhibition [18]: 1.08% | inhibition [19]: 4.03% | inhibition [20]: 3.46%
